High-throughput results as filed in PubChem BioAssay.
Rows were chosen to be rich in hits. Some 19% of all compounds tested hit in one or more screens of this group.
DT40 TDP1 no CPT: qHTS for Inhibitors of human tyrosyl-DNA phosphodiesterase 1 (TDP1): qHTS in cells in absence of CPT; DT40 Tdp1-/- hTDP1 cells, no CPT, ATP luminescence, 48 h; Potency, µM (doses to about 46.2 µM), for the others: at the top dose activity change, negative = growth inhibition, usual class: inhibitors; hit rate 15% among 420,000; AID 686978, 2013; note: potency is the fitted concentration of half-maximal effect; % is set by controls: 0 for no effect and ±100 for the full control effect; nearly all actives have a fitted effect of over 55% in size
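Luminescent ATP content (CellTiter-Glo) served as the growth readout. Knockout chicken DT40 cells expressing human TDP1 were exposed to compounds without camptothecin for a minimum 48 hr at 37 °C.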
IL-1B inflam inh: blocks inflammasome-driven IL-1 beta release. hit rate 4.7% among 360,000. AID 743279. activity change, % at 57.5 µM. THP-1 LPS/ATP IL-1B secretion, AlphaLISA, 16 h; stronger effect = lower value; in the data active = activity change below about -50%; inconclusive = mostly about -30% to -49%; note: % is set by controls: 0 for no effect and ±100 for the full control effect
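THP-1 cells pretreated 1 hr with compounds (up to 57.5 uM final), then stimulated with LPS (250 ng/mL final) plus ATP (1.25 mM final); secreted IL-1B measured by AlphaLISA after 16 hr, decreased signal indicating inhibition.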
TDP1 inh: TDP1 (human) enzyme inhibition; Q9NUW8; recombinant TDP1, AlphaScreen DNA substrate cleavage; Potency, µM (titrated, usually from 130 µM), without a hit: top-dose activity change, negative = inhibition, most hits filed as inhibitors; hit rate 0.28% among 350,000; note: potency is the fitted concentration of half-maximal effect; % is set by controls: 0 for no effect and ±100 for the full control effect; nearly all actives have a fitted effect of over 40% in size
Target sequence (Q9NUW8 whole entry, looked up): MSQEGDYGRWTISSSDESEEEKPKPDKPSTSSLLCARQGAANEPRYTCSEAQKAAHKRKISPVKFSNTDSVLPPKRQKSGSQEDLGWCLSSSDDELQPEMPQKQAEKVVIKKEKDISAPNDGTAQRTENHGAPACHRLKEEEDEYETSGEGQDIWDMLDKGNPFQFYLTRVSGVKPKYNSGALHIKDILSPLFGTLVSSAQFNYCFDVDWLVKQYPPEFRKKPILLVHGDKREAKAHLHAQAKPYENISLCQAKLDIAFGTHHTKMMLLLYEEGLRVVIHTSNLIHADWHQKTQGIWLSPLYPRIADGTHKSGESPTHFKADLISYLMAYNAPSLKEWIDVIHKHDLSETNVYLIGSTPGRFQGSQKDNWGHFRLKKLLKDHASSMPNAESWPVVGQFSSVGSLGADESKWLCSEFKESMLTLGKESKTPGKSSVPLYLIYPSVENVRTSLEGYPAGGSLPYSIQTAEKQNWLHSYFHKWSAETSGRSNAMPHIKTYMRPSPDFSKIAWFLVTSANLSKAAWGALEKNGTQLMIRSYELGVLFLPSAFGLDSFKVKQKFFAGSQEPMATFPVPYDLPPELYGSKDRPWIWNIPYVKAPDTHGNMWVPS
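Steps: enzyme plus compound, 15 min RT; add biotin/phosphotyrosine-FITC oligonucleotide (15 nM final), react 5 min; add donor/acceptor beads (10 ug/ml final), 10 min; read AlphaScreen. Tdp1 at 1 nM final.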
TDP1 cell CPT: growth inhibition of DT40 Tdp1-/-;hTDP1 cells with camptothecin (screen for TDP1 inhibitors); chicken DT40 Tdp1-/-;hTDP1 cells + 20 nM CPT, ATP luminescence, 48 h; Potency, µM (top dose mostly 46.2 µM), for inactives: at the highest dose activity change, negative = growth inhibition, actives largely listed as inhibitors; hit rate 12% among 420,000; note: potency is the fitted concentration of half-maximal effect; % is set by controls: 0 for no effect and ±100 for the full control effect; nearly all actives have a fitted effect of over 55% in size
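Chicken DT40 Tdp1-/- cells stably complemented with human TDP1 were seeded at 400 cells/well in medium containing 20 nM camptothecin, exposed to pin-transferred compounds, and grown at 37 °C for at least 48 hr. Viability was read as ATP luminescence.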
TGFb inhibitor: blocks TGF-b signaling. HepG2 CAGA-GFP TGF-b/SMAD3 reporter, GFP fluorescence, 18 h; TGF-beta stimulated, 500 pg/mL final. Potency, µM (top dose mostly 46.1 µM), for the others: top-dose activity, negative = inhibition, actives largely listed as inhibitors. hit rate 1.2% among 410,000. AID 588855; note: potency is the fitted concentration of half-maximal effect; % is set by controls: 0 for no effect and ±100 for the full control effect; nearly all actives have a fitted effect of over 65% in size
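Read-out: total well GFP (ex488/em500-530) summed from mean per-cell fluorescence. Cells: HEPG2 CAGA-GFP, 1% FBS DMEM, 18 h at 37 degrees C with 500 pg/mL final TGF-beta. Unstimulated wells served as the full-inhibition control; stimulated DMSO wells = 0%.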
HepG2 tox: kills HepG2 cells in TGF-b inhibitor counter-screen. HepG2 CAGA-GFP viability, ATP luminescence, 18 h. Potency, µM (titrated, usually from 46.1 µM), without a hit: at the highest dose activity change, negative = cytotoxicity, usual class: cytotoxic. hit rate 0.76% among 410,000. AID 588856; note: potency is the fitted concentration of half-maximal effect
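CellTiter-Glo luminescence gave cytotoxicity after 18 hours at 37 degrees C. The cells were HepG2 CAGA-GFP in 1% FBS DMEM, stimulated with 500 pg/mL TGF-beta after compound addition. %Activity was normalised to no-cell wells (complete cell-killing) and DMSO (no toxicity), and curves were fitted and classified.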
Numbers without * were called inactive; ? = inconclusive; . = not tested or not shown; ! = repeats disagree; [ ] = dose if it differs, or a comment. Unless noted, calls come from the whole dose curve; as a rule, active = well fitted curve in the direction sought with a large enough effect; inconclusive = small, poorly fitted or top-dose-only effect, or another doubt; inactive = no such curve, though single readings can be large; an effect the other way counts as inactive or inconclusive.

SMILES	DT40 TDP1 no CPT	IL-1B inflam inh	TDP1 inh	TDP1 cell CPT	TGFb inhibitor	HepG2 tox
N#Cc1ccc(C(=O)Nc2cc(-c3ccc(F)cc3)nn2-c2ccccc2)cc1	?	-6	.	15µM*	?	-29%
O=C(CSc1ccc(F)cc1)NC12CC3CC(CC(C3)C1)C2	?	?	0%	?	-2%	-10%
NC(=O)C1(N2CCCCC2)CCN(c2nc(-c3ccccc3)cs2)CC1	16µM*	-8	7%	21µM*	7%	-28%
COc1ccc2c(C(=O)c3ccc(C)cc3)n(CCCC(N)=O)[n+]([O-])c2c1	-17%	-3	0%	2%	-13%	-2%
Cc1cc2nc(-c3cccc(Cl)c3)c(CC3CCCCC3)n2c(C)c1Br	?	36	.	-27%	.	.
O=C1CN(C(=O)C2CCCCC2)C(c2ccccc2)c2cc(F)ccc2N1 (stereo not given)	?	.	3%	?	-21%	-19%
CCOc1ccc(OCCCC(=O)N(C)CC(=O)Nc2ccccc2Br)cc1	?	17	2%	?	1%	-21%
O=c1[nH]c(=S)[nH]cc1Oc1ccccc1	-3%	-3	.	9%	-2%	6%
COCCNCCCOc1ccc(Cl)cc1Br	16µM*	?	-6%	?	-7%	-19%
COc1ccc(CCNC(=O)CN(c2ccc(OC)c(OC)c2)S(=O)(=O)c2ccccc2)cc1OC	-1%	4	3%	-9%	1%	-17%
CCN1C(=O)c2cccc3c(Cl)ccc(c23)C1=O	-28%	-9	-3%	6%	2%	-27%
CCCn1ccc2c(OCC(=O)Nc3ccccc3OCC)cccc2c1=O	12µM*	.	-5%	21µM*	?	-33%
Cc1cccc(C)c1NC(=O)CN(Cc1ccc(Br)cc1)S(=O)(=O)c1ccccc1	15µM*	.	.	?	?	-15%
CCc1cccc2sc(N(CCCN3CCOCC3)C(=O)CS(=O)(=O)c3ccccc3)nc12	?	-14	1%	?	-8%	-8%
COc1ccccc1C1CCN(C(=O)c2cccc([N+](=O)[O-])c2)CC1	16µM*	.	0%	?	-19%	-18%
CCC(=O)c1cc2c(C)cc(=O)oc2c(C)c1OC	-8%	0	0%	8%	1%	10%
CN(C1CCCCC1)S(=O)(=O)c1ccc2c(c1)c(=O)c(C(=O)NCc1ccc(Cl)cc1)cn2C	?	.	5%	-20%	-11%	-3%
Cc1nc2cccnc2n1-c1cccc(C(=O)NCCc2ccc(S(N)(=O)=O)cc2)c1	-6%	.	3%	-3%	7%	-2%
COc1ccc(CN2C(=O)CCC2(C)c2nnnn2-c2c(C)cccc2C)cc1 (stereo not given)	?	33	.	?	.	.
Cc1ccc(NC(=O)C(=O)NCC(c2cccnc2)N2CCc3ccccc3C2)cc1 (stereo not given)	16µM*	.	5%	21µM*	?	-36%
Cc1cccc(S(=O)C(c2ccccc2)c2ccccc2)c1 (stereo not given)	?	?	.	?	-1%	-11%
Cc1cc2c(s1)c1cnn(Cc3ccc(F)cc3)c(=O)c1n2C	.	.	50µM*	.	.	.
Cc1cc(C)n(CCCC(=O)O)n1	-3%	-67*	8%	3%	14%	-15%
COc1ccc(N(C(=O)c2ccccc2C)S(=O)(=O)c2ccc3c(c2)n(C)c(=O)n3C)cc1	?	.	4%	-22%	3%	-3%
Cc1ccc(-c2n[nH]c(=O)c3ccccc23)cc1S(=O)(=O)NCC1CCCO1 (stereo not given)	?	23	.	?	7%	-14%
SMILES	DT40 TDP1 no CPT	IL-1B inflam inh	TDP1 inh	TDP1 cell CPT	TGFb inhibitor	HepG2 tox
CN(C)c1cccc2c(C=C(C#N)C#N)ccc(N(C)C)c12	?	-95*	11%	?	1%	3%
COc1cccc(NC(=O)c2sc3ncn(CC(=O)N4CCN(c5ccccn5)CC4)c(=O)c3c2C)c1	?	-8	4%	18µM*	1%	-7%
O=C(Cn1cncn1)c1ccc(Cl)cc1	-7%	-3	.	-16%	1%	8%
O=C1[C@@H](c2ccccc2)CC[C@@H]2C=CC[C@H]3CCN1[C@@H]32	16µM*	4	.	?	.	.
CCCC(=O)Nc1ccc(NC(=O)c2ccccn2)cn1	?	-9	7%	-26%	15%	-25%
S=C(NCC1CCCO1)N1CCN(c2cccc(Cl)c2)CC1 (stereo not given)	?	-5	-3%	?	-15%	-16%
CCN(CC(=O)Nc1cccc(Br)c1)Cc1nc2ccccc2c(=O)[nH]1	4.6µM*	9	8%	5.2µM*	14%	2%
O=[N+]([O-])c1ccc(-c2ccc(/C=N/Nc3nc(N4CCCCC4)nc(N4CCCCC4)n3)o2)cc1	21µM*	14	3%	?	3%	7%
Cc1c2c(=O)n(-c3nc4ccccc4s3)nc-2cc(O)n1Cc1ccccc1	15µM*	0	10%	21µM*	-7%	2%
CC1CCN(S(=O)(=O)c2ccc3c(c2)oc(=O)n3CC(=O)O)CC1	-9%	.	-3%	-5%	-3%	12%
O=C(CCNC(=O)c1ccc(Br)cc1)NCc1cccnc1	7%	-2	.	2%	2%	-9%
CSCCC(NS(=O)(=O)c1ccc(C)cc1)C(=O)NC1CCCCC1 (stereo not given)	-7%	26	5%	-9%	11%	-7%
Cc1ccc(C)c(N2CCN(CCCNC(=O)Cn3cc4c(n3)CCCCC4)CC2)c1	6.5µM*	?	3%	4.6µM*	?	-105%
O=C(O)c1ccc(N2C(=O)c3cccc4c(C(=O)O)ccc(c34)C2=O)cc1	-17%	22	2.8µM*	-3%	-6%	-20%
CCOc1ccc(NC(=O)CCn2c(=O)c3cccn3c3cccnc32)cc1	?	.	8%	?	-16%	5%
CCOC(=O)c1sc2nc(C)nc(NCc3ccc(F)cc3)c2c1C	26µM*	?	.	26µM*	?	-1%
